# Numbering of substitutions follows the chain as printed.
# Assays:
# Experiment in all cases: HT-SELEX; high values mean tight binding
# Settings in all cases: protein: recombinant; vector His6-GST; dsDNA, one strand shown
# [1] = target: T1, SALL4 ZFC4 WT (HT-SELEX) (Mus musculus, UniProt Q8BX22 870-940)
# T1 sequence: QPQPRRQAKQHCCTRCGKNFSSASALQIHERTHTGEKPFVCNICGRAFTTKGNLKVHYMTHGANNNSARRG
# In short: (§1)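 Binding signal is expressed as fold change in each canonical k-mer's read fraction over the initial random library. To obtain it, 1 µg of purified recombinant mouse SALL4 zinc finger cluster 4 (residues 870–940) was incubated for 10 min at room temperature with library DNA (1.5 µg first cycle, 200 ng later cycles) in 100 µl of 10 mM Tris–HCl pH 7.5, 50 mM NaCl, poly(dI-dC) and DTT. Ni2+ bead-captured complexes went through washing, PCR amplification and reselection for up to 6 cycles, in triplicate, before MiSeq sequencing and scanning for 6-mers.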
# [2] = target: T2, SALL4 ZFC4 R900W (HT-SELEX) (Mus musculus, UniProt Q8BX22 870-940, R900W)
# T2 sequence: T1 sequence with R31W
# In short: as §1
# [3] = target: T3, SALL4 ZFC4 G921D (HT-SELEX) (Mus musculus, UniProt Q8BX22 870-940, G921D)
# T3 sequence: T1 sequence with G52D
# In short: as §1
Sequence,binding signal [1] [fold-change vs cycle 0],binding signal [2] [fold-change vs cycle 0],binding signal [3] [fold-change vs cycle 0]
CATTTA,1.86 ± 0.0709,1.83 ± 0.108,1.69 ± 0.163
ACCCGT,0.418 ± 0.0141,0.5 ± 0.0199,0.577 ± 0.0315
GCCTAC,0.304 ± 0.0224,0.368 ± 0.00435,0.499 ± 0.0602
AGATCT,1.31 ± 0.115,1.45 ± 0.063,1.47 ± 0.0799
CAAGTA,1.28 ± 0.0466,1.42 ± 0.0751,1.34 ± 0.0943
AATTTC,2.1 ± 0.178,1.76 ± 0.0861,1.64 ± 0.101
AGTTGC,0.578 ± 0.0388,0.664 ± 0.014,0.77 ± 0.0363
GTCAAA,0.9908 ± 0.00315,1.12 ± 0.0182,1.13 ± 0.0122
AAAAGT,1.71 ± 0.0529,1.76 ± 0.0934,1.58 ± 0.113
CAGAAC,0.725 ± 0.0111,0.847 ± 0.0358,0.863 ± 0.0478
GTCGTA,0.571 ± 0.0216,0.663 ± 0.0204,0.752 ± 0.0439
ACCCGA,0.382 ± 0.00644,0.46 ± 0.0102,0.576 ± 0.0588
CAGGAC,0.423 ± 0.0322,0.487 ± 0.0192,0.578 ± 0.0205
GTTAAA,1.66 ± 0.0709,1.8 ± 0.123,1.61 ± 0.154
CTTGTC,0.741 ± 0.0177,0.888 ± 0.0216,0.915 ± 0.0332
TATTGA,2.22 ± 0.167,2 ± 0.134,1.83 ± 0.179
GAAGAC,0.8159 ± 0.00405,0.962 ± 0.00987,0.993 ± 0.0221
GCCATA,0.544 ± 0.0118,0.556 ± 0.0265,0.681 ± 0.0554
CCCACA,0.389 ± 0.0158,0.42 ± 0.0162,0.523 ± 0.0663
AACTGG,0.7531 ± 0.00684,0.889 ± 0.0264,0.904 ± 0.0346

Sequence,binding signal [1] [fold-change vs cycle 0],binding signal [2] [fold-change vs cycle 0],binding signal [3] [fold-change vs cycle 0]
CCATGG,0.445 ± 0.023,0.524 ± 0.00825,0.622 ± 0.0615
CACATC,0.757 ± 0.0342,0.861 ± 0.0321,0.929 ± 0.0433
GTCACA,0.677 ± 0.0487,0.804 ± 0.0553,0.861 ± 0.0406
AGGAAA,1.31 ± 0.0867,1.43 ± 0.085,1.35 ± 0.118
AGTCTC,0.837 ± 0.0339,0.9527 ± 0.00762,1 ± 0.0392
ATCCTC,0.944 ± 0.0401,1.06 ± 0.0699,1.09 ± 0.0423
AAGTTC,1.29 ± 0.0532,1.44 ± 0.0457,1.36 ± 0.0438
AAGGCT,0.61 ± 0.0387,0.726 ± 0.0643,0.8372 ± 0.00507
GTATCA,1.39 ± 0.0637,1.4 ± 0.0395,1.38 ± 0.0408
GACCGA,0.327 ± 0.0131,0.4 ± 0.0327,0.52 ± 0.0745
GTGAAA,1.16 ± 0.0303,1.27 ± 0.0355,1.19 ± 0.0481
CAGTCA,0.794 ± 0.0288,0.925 ± 0.0192,0.946 ± 0.028
CGTAAC,0.768 ± 0.0406,0.887 ± 0.0447,0.922 ± 0.0472
CAAGGG,0.487 ± 0.0326,0.5882 ± 0.00585,0.665 ± 0.033
ATCCAA,1.28 ± 0.0363,1.37 ± 0.0499,1.32 ± 0.0492
AGTTTA,1.89 ± 0.117,1.94 ± 0.143,1.72 ± 0.194
TCGTCA,0.675 ± 0.0174,0.765 ± 0.0313,0.852 ± 0.012
CAAAAC,0.936 ± 0.0391,1.06 ± 0.0573,1.08 ± 0.0366
CTTCGA,0.707 ± 0.0176,0.789 ± 0.0144,0.875 ± 0.0344
CAACGG,0.353 ± 0.0289,0.419 ± 0.0235,0.526 ± 0.0596

Sequence,binding signal [1] [fold-change vs cycle 0],binding signal [2] [fold-change vs cycle 0],binding signal [3] [fold-change vs cycle 0]
GACTAC,0.777 ± 0.0619,0.891 ± 0.0393,0.967 ± 0.0652
GACAGA,0.725 ± 0.0509,0.826 ± 0.0442,0.903 ± 0.00925
AGTAGG,0.864 ± 0.0537,0.972 ± 0.0557,0.989 ± 0.0263
GCTAGA,0.636 ± 0.0274,0.746 ± 0.0225,0.8072 ± 0.00258
GATATA,2.54 ± 0.207,1.98 ± 0.124,1.77 ± 0.173
ATCAAG,1.41 ± 0.0614,1.55 ± 0.0618,1.47 ± 0.0828
AGTCAT,1.45 ± 0.0471,1.53 ± 0.0494,1.46 ± 0.106
AACACA,1.18 ± 0.0535,1.29 ± 0.058,1.27 ± 0.0417
CGGTAG,0.351 ± 0.018,0.418 ± 0.01,0.514 ± 0.0341
AATACA,2.08 ± 0.131,1.92 ± 0.0574,1.74 ± 0.0979
ACCTAC,0.796 ± 0.0505,0.908 ± 0.0415,0.957 ± 0.0179
CACGTG,0.391 ± 0.0518,0.459 ± 0.0227,0.562 ± 0.0574
AACTTG,1.21 ± 0.0551,1.34 ± 0.0813,1.29 ± 0.0625
ACTTTA,1.93 ± 0.117,1.99 ± 0.146,1.75 ± 0.227
TACACA,1.21 ± 0.07,1.3 ± 0.0721,1.29 ± 0.0617
CCGTAC,0.377 ± 0.0221,0.458 ± 0.015,0.544 ± 0.0408
TATATA,5.68 ± 0.781,2.55 ± 0.233,2.17 ± 0.291
AGATAC,1.32 ± 0.0304,1.44 ± 0.052,1.4 ± 0.118
CTCCAG,0.482 ± 0.0297,0.584 ± 0.0424,0.667 ± 0.0339
ACCCAC,0.443 ± 0.0307,0.506 ± 0.0282,0.606 ± 0.0557
